Three compounds from PubChem BioAssay (NCATS) can be followed below.

Records with an inconclusive call do not appear. Active and inactive are the calls of the source. Unless noted, calls come from the whole dose curve; as a rule, active = well fitted curve in the direction sought with a large enough effect; inconclusive = small, poorly fitted or top-dose-only effect, or another doubt; inactive = no such curve, though single readings can be large; an effect the other way counts as inactive or inconclusive.

The target in assay [1] is Lysosomal acid glucosylceramidase (Homo sapiens) (UniProt P04062). The experiment in a line: Glucocerebrosidase-p2 (AID 348; in the data active = potency below about 10 µM; note: potency is the fitted concentration of half-maximal effect). The conditions noted are these: purified GBA, blue fluorogenic substrate, 40 min. The method, boiled down:
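Normal human glucocerebrosidase (0.2 nM) with blue fluorogenic substrate (80 uM final) in citrate/phosphate pH 5.9 with 10mM sodium taurocholate, 0.01% tween-20; 40 min RT, NaOH/glycine stop; fluorescence Ex 365/Em 440; AC50 from a titration from 0.6 nM upwards.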

The nature of assay [2]: AP1 Signaling Pathway (AID 357; active = well fitted curve in either direction with a large enough effect, not every such curve was filed as active;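 note: ME-180 reporter cells stimulated with EGF at its EC50 level; % is set by controls: 0 for no effect and ±100 for the full control effect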). The conditions noted are these: ME-180 AP-1-bla reporter, EGF-induced, beta-lactamase ratio, 5 h; at 7.69 µM (top of the series) unless noted. The method, boiled down:
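In this screen, ME-180 cells in Opti-MEM with 0.5% dialyzed FBS received EC50 EGF and compound titrations for 5 h. AP-1 reporter beta-lactamase was detected via CCF4 ratio, giving AC50 for positive and negative modulators.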

Assay [3] has as its target Cytochrome P450 1A2 (Homo sapiens) (UniProt P05177). The experiment in a line: p450-cyp1a2 (AID 410; calls by dose curve). The conditions noted are these: recombinant CYP1A2, luciferin-ME demethylation, luminescence; series mostly up to 57 µM. The procedure, abridged:
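20nM CYP1A2, 100uM Luciferin-ME (=Km), 100mM KPO4; cpd 10 min RT; +NADPH regen, 60 min RT; stop/detect 20 min; luminescence. Normalized to furafylline 57 uM = full inhibition.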

A short description of assay [4]: NFAT Signaling Pathway (AID 444; active = well fitted curve in either direction with a large enough effect, not every such curve was filed as active;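 note: carbachol stimulus at about its EC50 of 1 µM final; % is set by controls: 0 for no effect and ±100 for the full control effect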). As to conditions: Jurkat NFAT-bla M1, carbachol, beta-lactamase ratio, 5 h; at 7.69 µM (top of the series) unless noted. The procedure, abridged:
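Jurkat cells with NFAT-driven β-lactamase reporter and co-expressed M1 receptor, stimulated with carbachol (final 1 uM, ~EC50), compound titration, 5 h at 37 °C. CCF4 loaded 1 h at RT; 460/530 nm ratio gave %activity and AC50.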

The nature of assay [5]: Stat Signaling Pathway (AID 446; active = well fitted curve in either direction with a large enough effect, not every such curve was filed as active;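 note: ME-180 cervical cancer cells given 40 pM IL-6 alongside compound; SIE-controlled beta-lactamase reporter measured as 460/530 nm FRET emission ratio; % is set by controls: 0 for no effect and ±100 for the full control effect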). The conditions noted are these: ME-180 (cervical carcinoma) SIE beta-lactamase reporter, IL-6 stimulated, 5 h; at 7.69 µM (top of the series) unless noted. The method, boiled down:
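Normalization used AC90 stimulation (300 pM IL-6) and AC90 inhibition (125 nM pan-JAK inhibitor at 40 pM IL-6). The underlying signal is SIE-driven beta-lactamase in ME-180 cells after 5 h IL-6 exposure with compound.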

Assay [6] concerns the target Glucocorticoid receptor (Homo sapiens) (UniProt P04150). As to the kind of experiment: GR-EFC Redistribution (AID 451; calls by dose curve; note: potency is the fitted concentration of half-maximal effect). The conditions noted are these: CHO-K1 GR-EFC translocation, beta-gal luminescence, 2 h. The procedure, abridged:
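CHO-K1 cells expressing nuclear EA and GR-ED fragments of b-gal; compounds titrated up to 46 uM final, 2 h at 37 C. GR nuclear translocation read as complemented b-gal luminescence after 1 h RT detection.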

Assay [7] deals with Mitogen-activated protein kinase 10 (Mus musculus) (UniProt Q61831). As to the kind of experiment: JNK3 AlphaScreen Assay (AID 530; active = well fitted curve in either direction with a large enough effect, not every such curve was filed as active;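 note: kinase came from lysate of stimulated human HepG2 cells; signal reports phosphorylation of biotinylated GST-cJun 1-79 at Ser73 with 10 µM ATP; % is set by controls: 0 for no effect and ±100 for the full control effect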). As to conditions: JNK3 lysate, c-Jun phosphorylation; series mostly up to 57.1 µM. The method, boiled down: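 HepG2 lysate (IL-1b/TNFa pre-activated) + biotin-GST-cJun 1-79 + anti-pSer73 cJun; cpd titration, 15 min RT; ATP 10 uM start; Tris pH 7.6, MgCl2, DTT, vanadate; beads in EDTA buffer; AlphaScreen.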

Assay [8] addresses 3',5'-cyclic-AMP phosphodiesterase 4B (Homo sapiens) (UniProt Q07343). As to the kind of experiment: qHTS Assay for Inhibitors of PDE-IV (AID 607; active = well fitted activation curve with a large enough effect in the main read-out, with a control signal flat, not every such curve was filed as active; note: % of control where 0% means no effect). As to conditions: HEK293 ACTOne CNG channel cells, membrane potential fluorescence; series mostly up to 22.9 µM. The procedure, abridged: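 HEK293 ACTOne cells with CNG channel (1000/well), endogenous PDE4; membrane potential dye, compounds up to 22.9 uM final. Fluorescence Ex 535/Em 590; RO 20-1724 (100 uM final) as reference.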

Assay [9] deals with Cytochrome P450 3A4 (Homo sapiens) (UniProt P08684). As to the kind of experiment: qHTS Assay for Inhibitors and Substrates of Cytochrome P450 3A4 (AID 884). Note: potency is the fitted concentration of half-maximal effect; nearly all actives have a fitted effect of over 50% in size. As to conditions: recombinant CYP3A4, Luciferin-PPXE luminescence; series mostly up to 57.1 µM. The method, boiled down:
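Luminescent readout of luciferin produced by CYP3A4 (20 nM) dealkylation of Luciferin-PPXE, 25 uM (its KM). NADPH-driven reaction ran 60 min at RT after 10 min compound preincubation; data scaled to 57 uM ketoconazole as 100% inhibition.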
For orientation: qHTS replaces the single test concentration by a dilution series.

The target is the same in assay [10]. The experiment in a line: qHTS Assay for Activators of Cytochrome P450 3A4 (AID 885). Note: nearly all actives have a fitted effect of over 65% in size. As to conditions: recombinant CYP3A4, Luciferin-PPXE luminescence, 60 min; series mostly up to 57.1 µM. The method, boiled down: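 Human CYP3A4 dealkylates Luciferin-PPXE to luciferin, which luciferase detection converts to light. Substrate was at its KM (25uM), buffer 200mM KPO4, reaction 60 min at RT.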

The nature of assay [11]: qHTS Assay for Lipid Storage Modulators (AID 1519; calls by dose curve). The conditions noted are these: Drosophila S3 cells, BODIPY lipid droplet/cell ratio, laser cytometry, cells loaded with oleic acid; for activity change, negative = inhibition: at 57.5 µM (top of the series). The procedure, abridged:
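Cells seeded at 5,000 per well were treated with compounds over a concentration series and loaded with oleic acid (400 uM, as added). Lipid droplet fluorescence (488 nm excitation, 500-530 nm channel) was read by laser-scanning cytometry and normalized to 20 uM Triacsin C.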

In assay [12] the target is Rap guanine nucleotide exchange factor 3 (Homo sapiens) (UniProt O95398). As to the kind of experiment: Confirmatory qHTS for antagonist of cAMP-regulated guanine nucleotide exchange factor 3 (EPAC1) (AID 1645880).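 For activity, negative = inhibition: plate controls were DMSO only for no effect and full effect of the ATA control for full effect.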 Note: nearly all actives have a fitted effect of over 55% in size. Note: potency is the fitted concentration of half-maximal effect. As to conditions: EPAC1 Rap1B-BODIPY-GDP exchange, fluorescence; series mostly up to 115 µM. The procedure, abridged:
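Released BODIPY-GDP fluoresces less than Rap1-bound BODIPY-GDP; the signal is followed at 480/540 nm at 5-min intervals over 30 min, after 5 min at room temperature. Reactions contain 100 nM EPAC1, 250 nM RAP1B-BODIPY-GDP and 50 uM GDP; results are normalized to ATA and DMSO.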

Assay [13] shares this target. The experiment in a line: Confirmatory qHTS for agonist of cAMP-regulated guanine nucleotide exchange factor 3 (EPAC1) (AID 1645881).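 Note: EPAC1 catalysed release of BODIPY-GDP from Rap1B seen as fluorescence loss; 100% = effect of cAMP agonist control; nearly all actives have a fitted effect of over 75% in size.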 The conditions noted are these: EPAC1 Rap1B BODIPY-GDP exchange fluorescence; series mostly up to 154 µM.
In assay [14] the target is Rap guanine nucleotide exchange factor 4 (Homo sapiens) (UniProt Q8WZA2). As to the kind of experiment: Confirmatory qHTS for agonist of cAMP-regulated guanine nucleotide exchange factor 4 (EPAC2) (AID 1645884).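 Note: nucleotide exchange releases bodipy-GDP from Rap1 and this lowers its fluorescence; % is set by controls: 0 for no effect and ±100 for the full control effect; nearly all actives have a fitted effect of over 65% in size.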 The conditions noted are these: EPAC2 GEF activity, Rap1B-BODIPY-GDP fluorescence; series mostly up to 154 µM.
Rap guanine nucleotide exchange factor 4 (Homo sapiens), sequence (Q8WZA2 whole entry, looked up): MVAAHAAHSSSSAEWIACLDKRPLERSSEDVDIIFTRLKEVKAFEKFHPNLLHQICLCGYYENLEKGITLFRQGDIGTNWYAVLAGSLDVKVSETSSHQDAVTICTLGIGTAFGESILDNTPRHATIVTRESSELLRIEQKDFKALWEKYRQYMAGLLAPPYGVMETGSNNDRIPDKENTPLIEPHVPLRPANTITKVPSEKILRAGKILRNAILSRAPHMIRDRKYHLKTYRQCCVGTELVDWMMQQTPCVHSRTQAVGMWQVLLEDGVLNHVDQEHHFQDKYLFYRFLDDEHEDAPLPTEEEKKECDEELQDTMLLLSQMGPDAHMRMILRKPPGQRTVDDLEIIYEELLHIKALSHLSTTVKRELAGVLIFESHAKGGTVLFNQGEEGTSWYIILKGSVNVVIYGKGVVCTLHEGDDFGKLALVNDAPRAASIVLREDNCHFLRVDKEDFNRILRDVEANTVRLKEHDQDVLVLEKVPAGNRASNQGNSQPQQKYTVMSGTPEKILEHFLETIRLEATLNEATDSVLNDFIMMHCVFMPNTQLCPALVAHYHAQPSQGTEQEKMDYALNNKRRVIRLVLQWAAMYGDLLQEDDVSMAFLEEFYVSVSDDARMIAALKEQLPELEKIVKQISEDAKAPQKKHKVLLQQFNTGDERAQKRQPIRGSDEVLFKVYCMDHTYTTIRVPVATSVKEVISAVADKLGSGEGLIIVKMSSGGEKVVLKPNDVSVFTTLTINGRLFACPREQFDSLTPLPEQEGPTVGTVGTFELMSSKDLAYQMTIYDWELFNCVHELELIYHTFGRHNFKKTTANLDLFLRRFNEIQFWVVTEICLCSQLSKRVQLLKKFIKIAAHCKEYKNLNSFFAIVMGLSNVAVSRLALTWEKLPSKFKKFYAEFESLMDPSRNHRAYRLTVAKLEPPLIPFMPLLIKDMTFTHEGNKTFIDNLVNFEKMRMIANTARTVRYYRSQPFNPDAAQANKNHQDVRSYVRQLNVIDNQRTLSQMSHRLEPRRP
The target is the same in assay [15]. As to the kind of experiment: Confirmatory qHTS for antagonist of cAMP-regulated guanine nucleotide exchange factor 4 (EPAC2) (AID 1645885). Note: % is set by controls: 0 for no effect and ±100 for the full control effect; nearly all actives have a fitted effect of over 25% in size. The conditions noted are these: EPAC2 Rap1B-BODIPY-GDP exchange fluorescence, biochemical; series mostly up to 114 µM.
Assay [16] is described as follows: Confirmation and Secondary Assay for Modulators of Hemoglobin Beta Chain Splicing at IVS2 654 locus (AID 910).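 Note: HeLa cells stably carrying EGFP split by mutant beta-globin IVS2-654 intron; % of control where 0% means no effect.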 The conditions noted are these: HeLa EGFP-654 splicing reporter, GFP fluorescence, 48 h; series mostly up to 38.3 µM. The procedure, abridged:
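HeLa cells stably expressing EGFP interrupted by β-globin IVS2-654 intron, seeded overnight in Opti-MEM/2% FCS, then treated 2 days at 37 °C. Restored splicing read as total peak GFP intensity per well by laser scanning cytometry (488 nm excitation, 500–520 nm emission); 500 nM antisense PNA as control.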

Assay [17] in a line: Confirmation and Secondary Assay for Modulators of Hemoglobin Beta Chain Splicing at IVS2 705 locus (AID 930).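 Note: HeLa cells stably expressing the EGFP-705 splicing reporter; GFP fluorescence per well restored by corrected splicing of the IVS2-705 intron in EGFP; % of control where 0% means no effect.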 As to conditions: HeLa EGFP-705 splicing reporter, GFP fluorescence, 48 h; series mostly up to 38.3 µM. The method, boiled down: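 First, HeLa EGFP-705 cells are seeded at 500/well in Optimem with 2% FCS and left overnight. Next, compound or DMSO is added for 2 days. Finally wells are laser-scanned and total peak GFP intensity scored.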

For assay [18], the target named is Ubiquitin carboxyl-terminal hydrolase 1 (Homo sapiens) (UniProt O94782). As to the kind of experiment: Inhibitors of USP1/UAF1: Pilot qHTS (AID 504865). Note: nearly all actives have a fitted effect of over 35% in size. Note: potency is the fitted concentration of half-maximal effect. The conditions noted are these: purified USP1/UAF1, Ub-rhodamine cleavage fluorescence; series mostly up to 54.9 µM. The procedure, abridged:
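In 50mM HEPES pH 7.8 containing 0.5mM EDTA, 1mM TCEP, 0.1 mg/ml BSA and 0.01% Tween-20, 1nM USP1/UAF1 is exposed to compound for 15 min, then Ub-Rho (150nM final) is added and fluorescence is read over time.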

Where [19] appears, read: measured here: cell count channel max response.
The mark [20] stands for this setting: measured here: lipid channel max response.

Cytochrome P450 3A4 (Homo sapiens), sequence (P08684 whole entry, looked up): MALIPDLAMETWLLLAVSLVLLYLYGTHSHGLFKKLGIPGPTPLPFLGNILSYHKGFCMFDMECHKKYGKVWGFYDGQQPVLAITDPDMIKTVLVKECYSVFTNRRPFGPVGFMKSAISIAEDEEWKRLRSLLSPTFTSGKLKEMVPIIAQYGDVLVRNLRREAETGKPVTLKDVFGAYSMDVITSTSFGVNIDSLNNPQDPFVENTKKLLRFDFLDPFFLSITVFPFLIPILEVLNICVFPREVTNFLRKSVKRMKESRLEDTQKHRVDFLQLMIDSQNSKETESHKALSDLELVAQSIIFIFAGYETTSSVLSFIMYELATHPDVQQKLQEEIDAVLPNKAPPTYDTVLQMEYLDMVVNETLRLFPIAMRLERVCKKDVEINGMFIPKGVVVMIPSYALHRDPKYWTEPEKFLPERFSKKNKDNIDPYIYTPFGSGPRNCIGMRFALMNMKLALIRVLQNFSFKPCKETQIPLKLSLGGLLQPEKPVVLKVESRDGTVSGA
Rap guanine nucleotide exchange factor 3 (Homo sapiens), sequence (O95398 whole entry, looked up): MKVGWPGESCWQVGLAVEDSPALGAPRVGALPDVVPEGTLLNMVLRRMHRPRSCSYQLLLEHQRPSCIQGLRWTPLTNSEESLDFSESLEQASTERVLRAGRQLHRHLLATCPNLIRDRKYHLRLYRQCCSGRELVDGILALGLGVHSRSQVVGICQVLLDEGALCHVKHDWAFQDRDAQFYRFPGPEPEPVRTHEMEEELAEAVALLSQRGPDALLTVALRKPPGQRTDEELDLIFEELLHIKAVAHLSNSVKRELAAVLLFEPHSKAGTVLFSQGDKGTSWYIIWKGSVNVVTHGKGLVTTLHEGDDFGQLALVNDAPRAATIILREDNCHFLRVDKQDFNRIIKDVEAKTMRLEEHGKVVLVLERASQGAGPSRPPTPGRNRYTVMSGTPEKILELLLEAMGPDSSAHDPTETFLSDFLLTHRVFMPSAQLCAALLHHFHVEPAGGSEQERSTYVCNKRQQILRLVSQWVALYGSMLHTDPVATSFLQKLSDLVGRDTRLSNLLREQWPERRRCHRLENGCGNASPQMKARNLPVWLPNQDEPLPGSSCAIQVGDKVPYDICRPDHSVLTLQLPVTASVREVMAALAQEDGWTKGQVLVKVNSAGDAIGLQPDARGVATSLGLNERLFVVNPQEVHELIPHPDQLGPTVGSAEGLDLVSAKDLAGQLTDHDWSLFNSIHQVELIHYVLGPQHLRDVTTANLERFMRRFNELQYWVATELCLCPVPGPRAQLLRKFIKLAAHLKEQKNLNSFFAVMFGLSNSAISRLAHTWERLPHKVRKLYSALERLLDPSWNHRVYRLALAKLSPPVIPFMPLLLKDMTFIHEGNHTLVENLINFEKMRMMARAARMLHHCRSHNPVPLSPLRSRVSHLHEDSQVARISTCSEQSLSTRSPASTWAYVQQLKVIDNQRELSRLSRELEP
Ubiquitin carboxyl-terminal hydrolase 1 (Homo sapiens), sequence (O94782 whole entry, looked up): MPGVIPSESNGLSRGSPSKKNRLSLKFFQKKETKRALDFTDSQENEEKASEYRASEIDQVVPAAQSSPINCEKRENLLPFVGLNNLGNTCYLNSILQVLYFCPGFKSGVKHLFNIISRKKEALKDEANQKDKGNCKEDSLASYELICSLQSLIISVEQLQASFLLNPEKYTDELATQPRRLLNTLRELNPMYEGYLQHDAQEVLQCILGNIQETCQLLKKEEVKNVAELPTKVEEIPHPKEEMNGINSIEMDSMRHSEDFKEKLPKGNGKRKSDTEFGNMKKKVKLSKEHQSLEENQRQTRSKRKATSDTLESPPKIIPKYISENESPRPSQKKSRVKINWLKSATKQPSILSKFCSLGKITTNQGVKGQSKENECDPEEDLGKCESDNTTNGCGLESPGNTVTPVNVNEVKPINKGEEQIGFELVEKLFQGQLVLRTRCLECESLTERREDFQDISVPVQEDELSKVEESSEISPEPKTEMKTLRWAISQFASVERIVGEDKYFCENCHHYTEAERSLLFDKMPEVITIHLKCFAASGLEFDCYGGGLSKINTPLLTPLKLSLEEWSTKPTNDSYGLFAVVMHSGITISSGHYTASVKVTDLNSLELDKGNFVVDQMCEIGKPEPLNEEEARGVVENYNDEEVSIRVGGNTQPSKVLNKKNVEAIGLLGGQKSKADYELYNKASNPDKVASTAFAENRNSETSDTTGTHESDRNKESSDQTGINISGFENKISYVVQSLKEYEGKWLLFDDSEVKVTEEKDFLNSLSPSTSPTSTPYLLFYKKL
3',5'-cyclic-AMP phosphodiesterase 4B (Homo sapiens), sequence (Q07343 whole entry, looked up): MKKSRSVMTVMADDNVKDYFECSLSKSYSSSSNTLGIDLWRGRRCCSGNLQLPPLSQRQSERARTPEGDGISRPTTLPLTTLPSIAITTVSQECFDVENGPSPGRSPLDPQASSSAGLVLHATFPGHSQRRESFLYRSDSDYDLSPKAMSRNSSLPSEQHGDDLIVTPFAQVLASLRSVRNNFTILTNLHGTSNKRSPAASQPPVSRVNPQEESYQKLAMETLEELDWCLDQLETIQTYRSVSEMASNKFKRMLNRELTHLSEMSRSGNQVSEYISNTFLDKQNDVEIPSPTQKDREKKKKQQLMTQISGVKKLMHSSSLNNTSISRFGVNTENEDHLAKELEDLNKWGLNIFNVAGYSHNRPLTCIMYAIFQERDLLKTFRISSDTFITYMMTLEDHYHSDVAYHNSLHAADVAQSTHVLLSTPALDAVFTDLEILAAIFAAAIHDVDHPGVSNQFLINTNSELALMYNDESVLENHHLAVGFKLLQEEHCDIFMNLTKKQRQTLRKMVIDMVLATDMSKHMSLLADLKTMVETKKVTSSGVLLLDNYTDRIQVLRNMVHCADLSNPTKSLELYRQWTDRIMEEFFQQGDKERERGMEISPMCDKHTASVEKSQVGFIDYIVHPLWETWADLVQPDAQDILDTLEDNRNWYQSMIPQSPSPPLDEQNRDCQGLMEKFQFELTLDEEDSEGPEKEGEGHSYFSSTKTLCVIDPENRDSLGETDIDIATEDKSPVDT
Glucocorticoid receptor (Homo sapiens), sequence (P04150 whole entry, looked up, the tested form may be a part): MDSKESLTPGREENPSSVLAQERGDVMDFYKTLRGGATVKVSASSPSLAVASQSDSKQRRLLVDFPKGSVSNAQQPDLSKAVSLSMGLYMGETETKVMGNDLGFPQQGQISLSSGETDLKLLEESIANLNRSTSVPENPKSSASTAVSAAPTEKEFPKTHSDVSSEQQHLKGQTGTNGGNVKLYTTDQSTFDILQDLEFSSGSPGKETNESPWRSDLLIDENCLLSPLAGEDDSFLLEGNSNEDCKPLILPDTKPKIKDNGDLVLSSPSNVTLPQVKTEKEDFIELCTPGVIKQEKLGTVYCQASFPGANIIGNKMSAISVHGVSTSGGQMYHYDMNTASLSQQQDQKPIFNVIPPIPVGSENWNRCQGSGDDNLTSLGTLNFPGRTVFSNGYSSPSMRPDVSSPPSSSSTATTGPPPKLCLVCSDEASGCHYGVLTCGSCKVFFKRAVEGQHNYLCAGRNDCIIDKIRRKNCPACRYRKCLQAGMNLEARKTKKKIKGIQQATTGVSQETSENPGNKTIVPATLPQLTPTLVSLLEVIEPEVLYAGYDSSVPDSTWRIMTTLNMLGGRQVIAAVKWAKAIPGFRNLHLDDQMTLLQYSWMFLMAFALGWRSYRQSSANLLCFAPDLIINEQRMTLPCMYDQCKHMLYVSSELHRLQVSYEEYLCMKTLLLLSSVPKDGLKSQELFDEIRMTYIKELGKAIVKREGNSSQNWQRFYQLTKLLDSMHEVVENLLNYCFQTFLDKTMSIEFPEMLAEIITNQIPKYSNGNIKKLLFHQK

As to `O=C(c1cccc(F)c1)N1CCC[C@@]2(CCN(C(c3ccccc3)c3ccccc3)C2)C1`, the Potency in [1] is > 11.4 µM (inactive); in [6] it was > 46 µM (inactive); in assay [9], 3.98 µM (active). In addition, the activity change, negative = inhibition in [2] is 28.8% (inactive); in [4] it was 0.838% (inactive); in [11] it was -11.6% (inactive). Moreover, the Potency entry in assay [3], in [7], in assay [8], in assay [10], in [12] and in assay [13] was “inactive” each time. For the same compound, the Potency entry in assay [14] and in assay [15] was “inactive” each time. Also, in assay [5], the activity, negative = inhibition was 12.6% (inactive). Besides, the figures for the max response in [11] (setting [19]) and in assay [11] (setting [20]) were 5.27% and -12.6%, respectively.
For `O=c1c(-c2ccccc2)coc2cc(O)cc(O)c12`, the Potency is 20 µM (active) in assay [9], 56.2 µM (active) in assay [18] and 44.4 µM (active) in assay [12]. The Potency result in assay [10], in assay [16], in assay [13], in [14] and in [15] was “inactive” in each case. For the same compound, in [17], the compound was classed as inactive. In assay [11], the activity change, negative = inhibition was 13.9% (inactive). Moreover, the max response in assay [11] (setting [19]) was -5.73%; in assay [11] (setting [20]) it was 7.42%.
For the compound `C#C[C@]1(OC(C)=O)CCC2C3CCC4=CC(=O)CCC4C3CC[C@]21C` (some centres undefined), the Potency entry in assay [10], in assay [16], in assay [18], in assay [12], in assay [13] and in assay [14] was “inactive” each time. Besides, the outcome in [17] was inactive. The activity change, negative = inhibition in assay [11] was -18.5% (inactive). For the same compound, the max response in assay [11] (setting [19]) is -10.7%; in assay [11] (setting [20]) it was -26.2%.
